# From PubChem BioAssay AID651571 (The Scripps Research Institute Molecular Screening Center, 2012)
# The whole screen tested about 1,500 compounds, of which about 1,300 (87%) were called active. Cut-off read from the data, not from the text of the source: active = inhibition above about 9%; inactive = the rest. So high a share suggests a set chosen from earlier hits. These entries were drawn from the full list.
# Assay: PG9 antibody small-molecule binding – biochemical, TR-FRET, confirmation (AID 651571)
# Conditions: at 6.7 µM, stronger effect = higher value
row,SMILES,inhibition
1,N#CC1=C(N)Oc2c(c(=O)oc3ccccc23)C1c1ccccc1OC(=O)c1cccs1 (configuration not stated),20.4% (active)
2,CCN(CC)C(=O)c1ccc(NC(=O)c2sccc2-c2ccccc2)cc1,16.6% (active)
